Data on nine molecules can be found in PubChem BioAssay (NCI).

Among the test systems are MOLT-4 leukemia; SR leukemia; RPMI-8226 leukemia; OVCAR-8 ovarian; OVCAR-5 ovarian; OVCAR-4 ovarian; SK-OV-3 ovarian; IGROV1 ovarian; HS 578T breast; NCI/ADR-RES ovarian; T-47D breast; BT-549 breast; MDA-MB-435 melanoma; SW-620 colon; MCF7 breast; HCT-116 colon; HCC-2998 colon; KM12 colon; OVCAR-3 ovarian.
Test in all cases: NCI-60 one-dose screen, 48 h (100 = growth as untreated, 0 = no growth, -100 = all killed)
Common to all, as to settings: 10 µM unless noted

The panel holds about 83,000 compounds, 20% with a hit somewhere; the sample as a whole holds those more often.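 Percent growth is the endpoint: 0 to 100 indicates growth inhibition (40 means 60% inhibition), 0 means no net growth, and negative values indicate cell death.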 A number with no mark means an inactive call. The source made the active and inactive calls. Rule for the calls: active = growth percent below 10; inactive = the rest.

With `c1cnc2[nH]cc(-c3csc(-c4cn(CCCCN5CCCCC5)c5ccccc45)n3)c2c1`, the growth in the assay on MOLT-4 leukemia was 56.4%; in the assay with SR leukemia, -23.5% (active); in the assay with RPMI-8226 leukemia, 52.5%; in the assay with OVCAR-8 ovarian, 87.3%; in the assay with OVCAR-5 ovarian, 96.3%; with OVCAR-4 ovarian, 83.8%. The growth in the assay on SK-OV-3 ovarian was 109%; in the assay on IGROV1 ovarian, 44.9%; in the assay on HS 578T breast it was 84.3%; in the assay with NCI/ADR-RES ovarian it was 89.8%; in the assay on T-47D breast, 79.4%; in the assay on BT-549 breast, 105%. The growth in the assay on MDA-MB-435 melanoma was 80.5%; in the assay on SW-620 colon it was 76.8%; in the assay with MCF7 breast it was 58.9%; with HCT-116 colon it was 81.8%; with HCC-2998 colon, 95.6%; in the assay on KM12 colon, 85.5%.

As to `COC(=O)[C@H](C[C@H](Cc1ccccc1)NC(=O)c1csc([C@@H](C[C@H](C(C)C)N(C)C(=O)[C@@H](NC(=O)[C@H]2CCCCN2C)C(C)C)OC(C)=O)n1)NC(=O)OCc1ccccc1`, the growth is 16.1% [8.5 µM] in the assay with MOLT-4 leukemia; -16.9% [8.5 µM] (active) in the assay with SR leukemia; -13.9% [8.5 µM] (active) in the assay on RPMI-8226 leukemia; 22% [8.5 µM] with OVCAR-8 ovarian; 26.1% [8.5 µM] with OVCAR-5 ovarian; 40.4% [8.5 µM] in the assay with OVCAR-4 ovarian. Besides, the growth with SK-OV-3 ovarian is 22.9% [8.5 µM]; with IGROV1 ovarian, 13% [8.5 µM]; in the assay on HS 578T breast it was 15.3% [8.5 µM]; in the assay with NCI/ADR-RES ovarian it was 8.51% [8.5 µM] (active); in the assay with T-47D breast it was 74.1% [8.5 µM]; in the assay on BT-549 breast, -34.2% [8.5 µM] (active). The growth was -33% [8.5 µM] (active) in the assay with MDA-MB-435 melanoma; 25.4% [8.5 µM] in the assay with SW-620 colon; 29.4% [8.5 µM] in the assay with MCF7 breast; -4.29% [8.5 µM] (active) with HCT-116 colon; 20.4% [8.5 µM] in the assay on HCC-2998 colon; 3.13% [8.5 µM] (active) in the assay with KM12 colon.

Take `CN(C)C(=O)Oc1ccc(Br)cc1`: the growth in the assay on MOLT-4 leukemia is 102%; in the assay on SR leukemia, 100%; with RPMI-8226 leukemia it was 106%; with OVCAR-8 ovarian, 106%; in the assay with OVCAR-5 ovarian, 106%; in the assay with OVCAR-4 ovarian, 97.7%. In addition, the growth in the assay with SK-OV-3 ovarian was 95.8%; in the assay on IGROV1 ovarian, 96.7%; in the assay on HS 578T breast, 115%; in the assay on NCI/ADR-RES ovarian it was 106%; with T-47D breast, 92.4%; in the assay on BT-549 breast it was 103%. The growth in the assay with MDA-MB-435 melanoma is 104%; in the assay on SW-620 colon it was 109%; in the assay on MCF7 breast, 88.7%; in the assay on HCT-116 colon, 103%; with HCC-2998 colon, 108%; in the assay with KM12 colon it was 101%.

As for `Nc1ccc(OCCNS(=O)(=O)c2cccc(S(=O)(=O)F)c2)c(Cl)c1`, the growth with MOLT-4 leukemia is 76.2%; in the assay with SR leukemia, 93.3%; in the assay with RPMI-8226 leukemia it was 80.4%; in the assay on OVCAR-8 ovarian, 115%; in the assay with OVCAR-5 ovarian it was 102%; in the assay with OVCAR-4 ovarian it was 64.1%. In addition, the growth in the assay with SK-OV-3 ovarian is 87.1%; with IGROV1 ovarian, 97.3%; in the assay on HS 578T breast it was 93.6%; in the assay with NCI/ADR-RES ovarian, 101%; in the assay on T-47D breast, 102%; in the assay with BT-549 breast, 95.9%. In addition, the growth in the assay with MDA-MB-435 melanoma was 98.2%; with SW-620 colon, 106%; with MCF7 breast, 85.3%; in the assay with HCT-116 colon it was 95.2%; in the assay with HCC-2998 colon, 101%; in the assay with KM12 colon it was 101%.

For the molecule `CC12CC(=O)C3(SC#N)C(CCC4=CC(=O)CCC43C)C1CCC2=O` (configuration not stated), the growth is 22.2% in the assay on MOLT-4 leukemia; 86.1% in the assay with SR leukemia; 77.5% in the assay on RPMI-8226 leukemia; 89.6% in the assay with OVCAR-8 ovarian; 103% in the assay on OVCAR-5 ovarian; 73.8% in the assay on OVCAR-4 ovarian. The growth in the assay on SK-OV-3 ovarian was 109%; with IGROV1 ovarian, 99.2%; in the assay on OVCAR-3 ovarian, 42.1%; in the assay on T-47D breast, 32.8%; in the assay on BT-549 breast it was 90.7%; in the assay on MDA-MB-435 melanoma, 70.9%. Further, the growth was 40.6% in the assay on SW-620 colon; 57.7% in the assay with MCF7 breast; 39.7% in the assay with HCT-116 colon; 105% in the assay with HCC-2998 colon; 102% with KM12 colon.

On to `Cc1ccc(C(Cc2ccccc2)NCCO)cc1` (configuration not stated), for which the growth with MOLT-4 leukemia was 88.2%; in the assay on SR leukemia, 105%; in the assay on RPMI-8226 leukemia, 92%; in the assay on OVCAR-8 ovarian, 103%; in the assay with OVCAR-5 ovarian, 55.4%; in the assay on OVCAR-4 ovarian, 94.7%. Also, the growth in the assay on SK-OV-3 ovarian was 75.8%; in the assay with IGROV1 ovarian, 103%; in the assay with HS 578T breast, 97.8%; in the assay on NCI/ADR-RES ovarian it was 100%; with T-47D breast it was 67.7%; in the assay on BT-549 breast, 69.3%. In addition, the growth with MDA-MB-435 melanoma was 99.1%; with SW-620 colon, 104%; in the assay with MCF7 breast it was 93.4%; in the assay with HCT-116 colon it was 90%; with HCC-2998 colon it was 99.9%; in the assay with KM12 colon, 90%.

`COC(=O)[C@@]1(O)C[C@H]2O[C@]1(C)n1c3ccccc3c3c4c(c5c6ccccc6n2c5c31)C(=O)NC4`: the growth was -31% (active) in the assay on MOLT-4 leukemia; -18.3% (active) with SR leukemia; -39.6% (active) in the assay on RPMI-8226 leukemia; -43.6% (active) in the assay with OVCAR-8 ovarian; -11.6% (active) with OVCAR-5 ovarian; -51% (active) with OVCAR-4 ovarian. Further, the growth with SK-OV-3 ovarian was -33.8% (active); with IGROV1 ovarian, -30.4% (active); with NCI/ADR-RES ovarian it was -40.2% (active); in the assay on T-47D breast, -37.4% (active); in the assay on BT-549 breast, -73.9% (active); in the assay on SW-620 colon, -19.7% (active). Further, the growth with MCF7 breast was -40.7% (active); in the assay on HCT-116 colon, -4.08% (active); in the assay with HCC-2998 colon it was -53.4% (active); with KM12 colon it was -13.9% (active).

As for `COC(=O)C1OC(Oc2ccc(N(CCCl)CCCl)cc2)C(OC(C)=O)C(OC(C)=O)C1OC(C)=O` (configuration not stated), the growth is 37.3% in the assay on MOLT-4 leukemia; 4.19% (active) with SR leukemia; 96.6% with RPMI-8226 leukemia; 84.8% in the assay with OVCAR-8 ovarian; 90.4% with OVCAR-5 ovarian; 87.7% with OVCAR-4 ovarian. Moreover, the growth in the assay with SK-OV-3 ovarian was 96.7%; in the assay with OVCAR-3 ovarian it was 94.2%; in the assay on HS 578T breast it was 102%; in the assay on NCI/ADR-RES ovarian it was 92.9%; with T-47D breast, 77.4%; in the assay on BT-549 breast, 95.3%. In addition, the growth in the assay with MDA-MB-435 melanoma was 93.2%; with SW-620 colon, 75.4%; in the assay with MCF7 breast, 57.8%; in the assay with HCT-116 colon, 88.6%; in the assay on HCC-2998 colon, 96%.

As to `Cc1cc(C)cc(Nc2nc3c(s2)CC[C@@]2(C)C3=CC[C@@H]3[C@@H]2CC[C@]2(C)C(=O)CC[C@@H]32)c1`, the growth is 10.3% in the assay with MOLT-4 leukemia; 12.5% with SR leukemia; 4.21% (active) in the assay with RPMI-8226 leukemia; 50.4% in the assay with OVCAR-8 ovarian; 93.3% in the assay with OVCAR-5 ovarian; 70% with OVCAR-4 ovarian. Moreover, the growth was 79.8% with SK-OV-3 ovarian; 85.2% with IGROV1 ovarian; 58.3% in the assay with HS 578T breast; 74.5% in the assay with NCI/ADR-RES ovarian; 28.9% in the assay with T-47D breast; 47.2% with BT-549 breast. For the same molecule, the growth was 37.8% in the assay with SW-620 colon; 16.9% in the assay with MCF7 breast; 6.21% (active) in the assay with HCT-116 colon; 94.2% in the assay with HCC-2998 colon; 55.5% with KM12 colon.
